Consider 14 compounds from PubChem BioAssay (NCI).

Each structure is given as a SMILES string. This is part of a sample that, as a whole, favours compounds with a hit. Of some 83,000 tested, about 20% had one in any assay.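 Assay: single dose, 48 h. Readout: percent growth (0 = no net growth; negative = cell death). Active: <10.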 A number with no mark means an inactive call. The source made the active and inactive calls.

Among the test systems are NCI-H23 lung; NCI-H226 lung; NCI-H322M lung; HOP-62 NSCLC; NCI-H460 lung; HOP-92 NSCLC; NCI-H522 lung; A549/ATCC NSCLC; 786-0 renal; COLO 205 colon.
Assay in all cases: NCI-60 one-dose screen, 48 h (100 = growth as untreated, 0 = no growth, -100 = all killed)
Holding throughout (settings): 10 µM unless noted

Regarding `N#Cc1c(-c2cccnc2)cc(-c2ccc3ccccc3c2)[nH]c1=O`, the growth in the test with NCI-H23 lung was 77%; in the test with NCI-H226 lung, 81.9%; in the test with NCI-H322M lung it was 90.1%; with HOP-62 NSCLC it was 91.8%; with NCI-H460 lung, 83.7%; with HOP-92 NSCLC it was 78.5%. In addition, the growth in the test on NCI-H522 lung was 66.2%; in the test on A549/ATCC NSCLC, 85.1%; in the test on 786-0 renal, 11.9%; with COLO 205 colon, 115%.
As for `Cc1ccc(Cc2cnc(NC(=O)c3ccc(/C=C4\SC(=S)N(C)C4=O)cc3)s2)cc1`, the growth with NCI-H23 lung was 41.3%; in the test with NCI-H226 lung, 52.5%; with NCI-H322M lung, 35.9%; in the test on HOP-62 NSCLC it was 46.4%; with NCI-H460 lung, 39.6%; with HOP-92 NSCLC, 48.4%. Further, the growth in the test with NCI-H522 lung was -22.8% (active); with A549/ATCC NSCLC, 43.2%; in the test on 786-0 renal it was 37.8%; with COLO 205 colon, 24.4%.
Take `C=C1CC[C@@H]2[C@]3(C)COC(c4cn[nH]c4-c4ccccc4)O[C@@H]3CC[C@@]2(C)[C@@H]1C/C=C1/C(=O)OCC1O` (some centres undefined): the growth in the test with NCI-H23 lung is -27.2% (active); in the test with NCI-H226 lung it was -30.6% (active); in the test with NCI-H322M lung, 83.7%; with HOP-62 NSCLC it was 63.8%; in the test with NCI-H460 lung, 18%; with HOP-92 NSCLC it was -12.4% (active). Moreover, the growth is 1.15% (active) with NCI-H522 lung, 56.1% in the test with A549/ATCC NSCLC, -72.8% (active) in the test on 786-0 renal and -10.8% (active) in the test with COLO 205 colon.
As to `CSc1ccc(NC(=O)c2ccc3nn(/C(C#N)=C/c4ccccn4)nc3c2)cc1`, the growth is -90.9% (active) in the test on NCI-H23 lung; -90.5% (active) with NCI-H226 lung; -54.5% (active) with NCI-H322M lung; -70.3% (active) in the test with HOP-62 NSCLC; -64.5% (active) in the test with NCI-H460 lung; -33.9% (active) in the test with HOP-92 NSCLC. Further, the growth in the test with NCI-H522 lung is -84.6% (active); in the test with A549/ATCC NSCLC it was -71.8% (active); in the test with 786-0 renal, -84.7% (active); with COLO 205 colon, -79% (active).
As for `Cn1cc(-c2nc(N)nnc2-c2c[nH]c3ccc(Br)cc23)c2cccnc21`, the growth in the test with NCI-H23 lung was 65.5%; in the test on NCI-H226 lung it was 87.1%; with NCI-H322M lung it was 63.3%; in the test on HOP-62 NSCLC, 53.2%; in the test on NCI-H460 lung, 32.8%; in the test with HOP-92 NSCLC, 94.1%. In addition, the growth was 31.8% in the test with NCI-H522 lung, 56.7% in the test with A549/ATCC NSCLC, 37.1% with 786-0 renal and 44.5% with COLO 205 colon.
In the case of `COc1cccc(/C=C/C(=O)c2ccc(OC)c(S(N)(=O)=O)c2)c1`, the growth is 15.1% in the test with NCI-H23 lung; 53.9% with NCI-H226 lung; 22.2% in the test on NCI-H322M lung; 21.4% in the test on HOP-62 NSCLC; 16.2% in the test with NCI-H460 lung; 55.9% in the test on HOP-92 NSCLC. Also, the growth was -65.1% (active) in the test on NCI-H522 lung, 10.3% in the test with A549/ATCC NSCLC, 14.6% with 786-0 renal and -18.4% (active) in the test on COLO 205 colon.
On to `O=C1/C(=C/C2=Cc3ccccc3OC2)SC(=S)N1c1ccccc1F`, for which the growth with NCI-H23 lung is 103%; with NCI-H226 lung, 101%; in the test on NCI-H322M lung, 105%; with HOP-62 NSCLC it was 101%; in the test with NCI-H460 lung it was 121%; with HOP-92 NSCLC, 61.6%. Besides, the growth with A549/ATCC NSCLC is 96.7%; with 786-0 renal it was 87.4%; with COLO 205 colon it was 116%.
As to `CC1=C(C(=O)OCc2ccccc2)C(c2ccc(-n3cncn3)cc2)n2c(nc3ccccc32)N1` (centres undefined), the growth in the test with NCI-H23 lung was 86%; in the test on NCI-H226 lung, 77.6%; in the test with NCI-H322M lung, 83.5%; with HOP-62 NSCLC, 64.6%; in the test on NCI-H460 lung, 28.1%; with HOP-92 NSCLC it was 73.9%. Moreover, the growth with A549/ATCC NSCLC was 60.1%; with 786-0 renal it was 69.2%.
On to `O=C1Nc2ccc([N+](=O)[O-])cc2C1=Nc1ccccc1`, for which the growth with NCI-H23 lung is 106%; with NCI-H226 lung, 102%; with NCI-H322M lung, 96.1%; with HOP-62 NSCLC it was 114%; in the test with NCI-H460 lung it was 109%; in the test on HOP-92 NSCLC, 118%. The growth was 130% in the test on A549/ATCC NSCLC, 102% with 786-0 renal and 108% in the test on COLO 205 colon.
In the case of `COc1ccc2[nH]c(O)c(N=NC(=O)COc3ccc(NC(=O)Nc4ccccc4)cc3)c2c1`, the growth in the test with NCI-H23 lung is 20.2%; in the test on NCI-H226 lung, 26.7%; in the test with NCI-H322M lung, 37.2%; in the test with HOP-62 NSCLC it was -6% (active); with NCI-H460 lung, 48.7%; with HOP-92 NSCLC it was -9.25% (active). For the same compound, the growth with A549/ATCC NSCLC was 47.5%; with 786-0 renal it was 8.04% (active).
As for `O=S(=O)(Nc1cccc(-n2cnc3cc(-c4ccc(O)cc4)ccc32)c1)C1CC1`, the growth in the test on NCI-H23 lung is 38.5%; in the test with NCI-H226 lung, 19.3%; in the test with NCI-H322M lung it was 55.3%; with HOP-62 NSCLC it was 44.1%; with NCI-H460 lung, 15.8%; in the test on HOP-92 NSCLC, 87.9%. Moreover, the growth in the test with A549/ATCC NSCLC is 37.7%; in the test with 786-0 renal, 40.1%; with COLO 205 colon, 25.8%.
On to `COc1cc(-c2cc(-c3cccc(OCC(=O)O)c3)[nH]c(=O)c2C#N)cc(OC)c1OC`, for which the growth in the test on NCI-H23 lung is 101%; in the test on NCI-H226 lung it was 98.2%; with NCI-H322M lung, 91%; in the test with HOP-62 NSCLC, 99.1%; with NCI-H460 lung, 111%; with HOP-92 NSCLC, 85.4%. Further, the growth with A549/ATCC NSCLC was 100%; with 786-0 renal, 95.8%; with COLO 205 colon it was 119%.
`COc1cc(CNC(=O)/C=C/c2ccc3c(c2)OCO3)ccc1OCc1cn(-c2cccc(C(F)(F)F)c2)nn1`: the growth was 1.63% (active) in the test with NCI-H23 lung; -44.8% (active) with NCI-H226 lung; 26.4% with NCI-H322M lung; 1.47% (active) with HOP-62 NSCLC; 29.2% in the test with NCI-H460 lung; -37.5% (active) with HOP-92 NSCLC. The growth in the test on A549/ATCC NSCLC is -3.39% (active); with 786-0 renal, -44.7% (active); in the test with COLO 205 colon it was 25.3%.
Consider `CC1=C(C#N)C2=NNCC(c3ccccc3)=NN2C(c2ccccc2)=C1`, for which the growth in the test with NCI-H23 lung is 105%; in the test with NCI-H226 lung it was 111%; in the test with NCI-H322M lung, 105%; in the test with HOP-62 NSCLC, 85.6%; with NCI-H460 lung it was 111%; in the test with NCI-H522 lung it was 93.7%. In addition, the results for the growth in the test with A549/ATCC NSCLC and in the test on 786-0 renal were 99.3% and 98.2%, respectively.
